HCMV antiviral – human cytomegalovirus inhibition. HFF cells, HCMV-luciferase reporter, 72 h; active compounds read low. activity change, negative = inhibition, % at 57.5 µM. 410,000 tested, 4.5% active. AID 1259415; in the data active means activity change below about -60%; inconclusive means no clear call, values can overlap the other calls; inactive means above about -39%; further: on the % scale 0 is the no-effect control and ±100 the full control effect
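Compounds were evaluated in HFFs infected with an HCMV luciferase reporter virus (MOI 1 PFU/cell). Luciferase in lysates collected 72 h post infection served as the replication measure.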
Pf growth 48h – P. falciparum growth inhibition at 48 hours (one generation) | 310,000 tested, 5.9% active | P. falciparum luciferase growth in erythrocytes, 48 h | Potency, µM (top dose mostly 28.7 µM), inactives show at the top dose activity change, negative = inhibition, most hits filed as inhibitors; further: potency means the concentration at half of the fitted maximal effect; on the % scale 0 is the no-effect control and ±100 the full control effect
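Luciferase-expressing parasites in RBCs, 2% Hct / 0.1% parasitemia final; RPMI 1640 + 0.5% Albumax; 37 C, 5% CO2, one generation; luminescence read-out, lower signal = inhibition.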
Shiga toxin inh – Shiga toxin inhibition | Vero cells, Shiga toxin protein synthesis inhibition reporter | inhibition, % at 38.7 µM | 290,000 tested, 9.2% active; in the data active means inhibition mostly above about 28%, no sharp cut-off; inactive means mostly below about 43%; further: 0% is about no effect
Pf growth 96h – P. falciparum growth inhibition at 96 hours. P. falciparum luciferase reporter growth, 96 h. Potency, µM (doses to about 28.7 µM), inactives show top-dose activity change, negative = inhibition, hits mostly inhibitors. 320,000 tested, 6.9% active. AID 504834; further: potency means the concentration at half of the fitted maximal effect; on the % scale 0 is the no-effect control and ±100 the full control effect
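Delayed-death screen, second-generation endpoint: infected erythrocytes, 2% hematocrit, 0.05% parasitemia final; 96 hours at 37 C, 5% CO2; luciferase detection reagent; luminescence decrease equals reduced growth.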
CHX counter – affects cycloheximide protein synthesis inhibition readout, counter-screen | cell reporter, cycloheximide protein synthesis inhibition counterscreen | max response, % | 300,000 tested, 12% active; in the data active means max response mostly above about 13%, no sharp cut-off; inactive means mostly below about 14%; further: read at 38.3 µM for the half of the compounds with a filed dose; 0% is about no effect
HCV inhibitor – inhibitors of hepatitis C virus infection. Potency, µM (series often up to 41.8 µM), for the others: top-dose activity change, negative = inhibition, usual class: inhibitors. 340,000 tested, 3.4% active. Huh7.5.1 HCVcc-Cre infection, luciferase reporter, 44 h; further: potency means the concentration at half of the fitted maximal effect; on the % scale 0 is the no-effect control and ±100 the full control effect
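After 44 h co-culture of compound, cells and HCVcc-Cre (~0.5 moi), substrate is added for 15 min at room temperature and luciferase measured over 15 sec. Cells were seeded at 1,000/well and pre-cultured 4 h.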
* marks the source's active call; other numbers are inactive results; i = inactive; ? = inconclusive; · = not tested or not shown; [ ] = remark or other dose. Most compounds without a hit are left out; they make up all but 21% or so of the library. Unless noted, the call rests on the fitted dose curve; in most records, active means well fitted inhibition curve with a large enough effect; inconclusive means small, poorly fitted or top-dose-only effect, or another doubt; inactive means no such curve, though single readings can be large or run the other way.

SMILES	HCMV antiviral	Pf growth 48h	Shiga toxin inh	Pf growth 96h	CHX counter	HCV inhibitor
CCOc1ccccc1C(=O)NCC(=O)NCCCc1ccccc1	?	-3%	-2	?	-4	-28%
CC(=O)c1cccc(NC(=O)c2ccccc2-c2ccccc2C(=O)O)c1	24	17%	-16	?	-5	8%
CC(NC(=O)CCN1N=C(c2ccccc2)CCC1=O)c1ccc2c(c1)OCCO2 (stereo unspecified)	·	0%	-6	19%	6	·
Cc1ccsc1C(=O)NNC(=S)NC1CCCCC1	34	7%	37*	9.3µM*	38*	17%
COC(=O)c1ccc(CSc2nc3c([nH]c4ccccc43)c(=O)n2-c2cc(C)cc(C)c2)o1	26	·	·	·	·	·
CC1CCN(S(=O)(=O)c2cc(C(=O)N3CCN(c4ncccn4)CC3)ccc2Br)CC1	-64*	?	-10	7.4µM*	-3	?
Cc1ccc(-c2nnn(CC(=O)Nc3nnc(C(C)C)s3)n2)cc1	-18	35%	-5	?	-3	-4%
Cc1ccc(C(=O)c2nccn2C)cc1C	-24	37%	46	60%	42*	15%
Cc1cnc(C(=O)Nc2nnc(C(C)C)s2)cn1	61	117%	71*	-7%	41*	18%
Cc1cccc(OCc2cc(-c3ccccc3)no2)c1C	9	·	86*	99%	48*	4%
O=C(Cn1c(=O)n(-c2ccc(Cl)cc2)c(=O)c2sc3ccccc3c21)NC1CCCCC1	14	·	·	·	·	·
CC(C)c1ccc(N2C(=O)CC(Sc3nc4ccccc4o3)C2=O)cc1 (stereo unspecified)	30	37%	10	?	15*	-16%
CC[C@H](C)[C@H](NC(=O)[C@H](C)NC(=O)[C@H](CC(N)=O)NC(=O)[C@H](CCCCN)NC(=O)[C@H](Cc1ccccc1)NC(=O)[C@H](CC(C)C)NC(=O)[C@@H](NC(=O)[C@@H](NC(=O)[C@H](CC(C)C)NC(=O)[C@@H]1CCCN1C(=O)[C@@H](NC(=O)[C@H](CCC(N)=O)NC(=O)[C@H](CO)NC(=O)[C@H](CCCCN)NC(=O)[C@H](CCC(=O)O)NC(=O)[C@H](CO)NC(=O)[C@@H](NC(=O)[C@H](CCSC)NC(=O)[C@H](Cc1ccccc1)NC(=O)CNC(=O)CNC(=O)[C@@H](N)Cc1ccc(O)cc1)[C@@H](C)O)[C@@H](C)O)C(C)C)[C@@H](C)O)C(=O)N[C@H](C(=O)N[C@@H](CCCCN)C(=O)N[C@@H](CC(N)=O)C(=O)N[C@@H](C)C(=O)N[C@@H](Cc1ccc(O)cc1)C(=O)N[C@@H](CCCCN)C(=O)N[C@@H](CCCCN)C(=O)NCC(=O)N[C@@H](CCC(=O)O)C(=O)O)[C@@H](C)CC	·	·	-6	·	-1	·
CC(C)OCCCn1c(=O)c2ccccc2n2c(-c3ccccc3)nnc12	-13	·	·	·	·	·
COc1cc(/C=N/NC(=O)CN2CCCCC2)ccc1OCc1ccc(Br)cc1	-14	3%	-2	-4%	12*	10µM*
COc1ccc(-c2oc3ncn4nc(-c5ccccc5C)nc4c3c2-c2ccc(OC)cc2)cc1	12	·	·	·	·	·
O=C(COc1cc(Cl)c(Cl)cc1Cl)N1CCN(c2ccccn2)CC1	-17	6%[5.75 µM]	-4	-3%	2	-27%
CCN(CC)c1ccc(-n2c(C)c(C(C)=O)c(C(C)=O)c2C)cc1	-63*	?	28	?	-7	-20%
Cc1[nH]c2ccccc2c1C1=CCNCC1	-26	3.3µM*	-8	-31%	12	11µM*
CCCn1c(C(C)Nc2nc(-c3ccc(Cl)c([N+](=O)[O-])c3)cs2)nc2ccccc21 (stereo unspecified)	-1	13µM*	-10	5.9µM*	-1	?
CCCCCCCCCCCC(=O)N(CCO)CCO	·	8%	·	4%	·	·
O=C(CCCC(=O)c1ccc(F)cc1)c1ccc(F)cc1	-80*	·	107*	169%	55*	0%
COc1ccc(CNCC(O)(c2ccc(Cl)cc2)c2ccc(Cl)cc2)cc1	37	1.2µM*	-14	1µM*	-3	?
COc1ccccc1NC(=S)N1C2CCC1CC(NC(=O)NC13CC4CC(CC(C4)C1)C3)C2 (stereo unspecified)	?	?	36	4.7µM*	-4	-18%
CCc1ccc(NC(=O)CSc2nc3c([nH]c4ccccc43)c(=O)n2C)cc1	55	·	·	·	·	·
COc1ccc(Nc2cc(C)nc(-n3nc(C)cc3C)n2)cc1Cl	-98*	·	·	·	·	·
COc1cccc(NC(=O)CCC2CCN(C(=O)c3cccc(NC(C)=O)c3)CC2)c1	11	-29%	-7	23%	-2	?

Screening results deposited in PubChem BioAssay by National Center for Advancing Translational Sciences (NCATS).
